Results filed as inconclusive are left out. Activity calls are given as the source filed them. Rule for the calls, unless noted: active = hit-call score of the fitted dose curve at least 0.9, where 1 is the maximum; inactive = score below 0.9.
Assays:
[1] = read-out: succinate dehydrogenase complex iron sulfur subunit B (SDHB), SDHB (gene 6390); test: LTEA_HepaRG_SDHB: Life Technologies and Expression Analysis (LTEA) Assay for succinate dehydrogenase complex iron sulfur subunit B (SDHB) using HepaRG (AID 2283528); conditions: mRNA level, 48 h; actives raise or lower the signal
Procedure, shortened: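 SDHB transcript level read by TaqMan qRT-PCR, housekeeping-normalised (ACTB, GAPDH, POLR2A), after 48 h chemical treatment of plated HepaRG cells; eight concentrations top 100 uM, half-log steps, 0.5% DMSO, duplicates; fitted both directions against DMSO.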

[2] = read-out: Signal transducer and activator of transcription 3 (Homo sapiens) (UniProt P40763); test: LTEA_HepaRG_STAT3: Life Technologies and Expression Analysis (LTEA) Assay for Signal transducer and activator of transcription (STAT3) using HepaRG (AID 2283529); conditions: mRNA level, 48 h; actives raise or lower the signal
Procedure, shortened: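 In this transcriptional endpoint, HepaRG cultures receive test chemicals at up to 100 uM for 48 h, tested in duplicate. STAT3 mRNA is normalized to ACTB, GAPDH and POLR2A.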

[3] = read-out: solute carrier (SLCO1B1), SLCO1B1 (gene 10599); test: LTEA_HepaRG_SLCO1B1: Life Technologies and Expression Analysis (LTEA) Assay for solute carrier (SLCO1B1) using HepaRG (AID 2283530); conditions: mRNA level, 48 h; actives raise or lower the signal
Procedure, shortened: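 HepaRG, serum-free induction medium, 48 h dosing, 8-pt half-log from 100 uM, 0.5% DMSO vehicle, duplicates. Readout: SLCO1B1 mRNA, qRT-PCR, ACTB/GAPDH/POLR2A normalization; up or down fit vs DMSO.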

[4] = read-out: sulfotransferase 2A1 (SULT2A1), SULT2A1 (gene 6822); test: LTEA_HepaRG_SULT2A1: Life Technologies and Expression Analysis (LTEA) Assay for sulfotransferase 2A1 (SULT2A1) using HepaRG (AID 2283531); conditions: mRNA level, 48 h; actives raise or lower the signal
Procedure, shortened: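 Transcript levels of SULT2A1, quantified by qRT-PCR and normalized to three housekeeping genes, serve as the readout. Human HepaRG cultures receive test chemicals for 48 h at up to 100 uM in half-log steps, with 0.5% DMSO vehicle.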

[5] = read-out: Transforming Growth Factor (TGFA), TGFA (gene 7039); test: LTEA_HepaRG_TGFA: Life Technologies and Expression Analysis (LTEA) Assay for Transforming Growth Factor (TGFA) using HepaRG (AID 2283532); conditions: mRNA level, 48 h; actives raise or lower the signal
Procedure, shortened: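 Gene expression of TGFA was quantified by qRT-PCR after human HepaRG cells were treated for 48 h with test chemicals (eight concentrations, highest 100 uM, 0.5% DMSO). Activity in either direction was fitted relative to DMSO.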

TIMP1, TIMP1 (gene 7076) = test: LTEA_HepaRG_TIMP1: Life Technologies and Expression Analysis (LTEA) Assay for TIMP1 using HepaRG (AID 2283534); conditions: mRNA level, 48 h; actives raise or lower the signal;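 note: TaqMan qRT-PCR signal normalized to ACTB GAPDH and POLR2A housekeeping genes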
Procedure, shortened: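 Readout is TIMP1 mRNA level measured by qRT-PCR and normalized to three housekeeping genes. Human HepaRG cells were treated for 48 h in duplicate at eight concentrations up to 100 uM (0.5% DMSO); gain or loss fitted against DMSO.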

[6] = read-out: Tumor necrosis factor receptor 1 (TNFRSF1A), TNFRSF1A (gene 7132); test: LTEA_HepaRG_TNFRSF1A: Life Technologies and Expression Analysis (LTEA) Assay for Tumor necrosis factor receptor 1 (TNFRSF1A) using HepaRG (AID 2283535); conditions: mRNA level, 48 h; actives raise or lower the signal
Procedure, shortened: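 Read-out is TNFRSF1A transcript level by TaqMan qRT-PCR, normalized to three housekeeping genes, scored as gain or loss of signal versus 0.5% DMSO. Human HepaRG cells received test chemicals for 48 h at up to 100 uM (half-log series).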

[7] = read-out: Thyroid Hormone Responsive (THRSP), THRSP (gene 7069); test: LTEA_HepaRG_THRSP: Life Technologies and Expression Analysis (LTEA) Assay for Thyroid Hormone Responsive (THRSP) using HepaRG (AID 2283536); conditions: mRNA level, 48 h; actives raise or lower the signal
Procedure, shortened: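 Cell model: human HepaRG, approx. 100,000 cells/well, 0.5% DMSO vehicle. Exposure lasts 48 h; phenobarbital 1 mM serves as induction positive control. Gene expression is measured by qRT-PCR against three endogenous control genes.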

[8] = read-out: Cellular tumor antigen p53 (Homo sapiens) (UniProt P04637); test: LTEA_HepaRG_TP53: Life Technologies and Expression Analysis (LTEA) Assay for Tumor Protein P53 (TP53) using HepaRG (AID 2283537); conditions: mRNA level, 48 h; actives raise or lower the signal
Procedure, shortened: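 TP53 transcript measured by qRT-PCR, normalized to three housekeeping genes, after 48 h treatment of human HepaRG cultures with chemicals from 100 uM downward in half-log steps (0.5% DMSO vehicle, serum-free induction medium). Up- or down-regulation fitted against DMSO.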

[9] = read-out: UDP glucuronosyltransferase (UGT1A1), UGT1A1 (gene 54658); test: LTEA_HepaRG_UGT1A1: Life Technologies and Expression Analysis (LTEA) Assay for UDP glucuronosyltransferase (UGT1A1) using HepaRG (AID 2283538); conditions: mRNA level, 48 h; actives raise or lower the signal
Procedure, shortened: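 HepaRG, 48 h chemical exposure (top 100 uM, half-log 8-pt, 0.5% DMSO vehicle), duplicate wells; qRT-PCR (TaqMan, Fluidigm array) for UGT1A1 mRNA, housekeeping-normalized; bidirectional curve fit vs DMSO baseline.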

[10] = read-out: UDP glucuronosyltransferase (UGT1A6), UGT1A6 (gene 54578); test: LTEA_HepaRG_UGT1A6: Life Technologies and Expression Analysis (LTEA) Assay for UDP glucuronosyltransferase (UGT1A6) using HepaRG (AID 2283539); conditions: mRNA level, 48 h; actives raise or lower the signal
Procedure, shortened: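 HepaRG, 48 h post-plating switch to serum-free induction medium; chemical 48 h, 100 uM top, half-log x8, duplicate, 0.5% DMSO. Phenobarbital 1mM induction control. UGT1A6 mRNA by TaqMan qRT-PCR; gain/loss fit vs DMSO.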

[11] = read-out: X-box binding protein 1 (XBP1), XBP1 (gene 7494); test: LTEA_HepaRG_XBP1: Life Technologies and Expression Analysis (LTEA) Assay for X-box binding protein 1 (XBP1) using HepaRG (AID 2283540); conditions: mRNA level, 48 h; actives raise or lower the signal
Procedure, shortened: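 Transcript levels of XBP1, measured by qRT-PCR and normalised to three housekeeping genes, were fitted bidirectionally relative to 0.5% DMSO controls. Human HepaRG cells received eight-point half-log dilutions from 100 uM for 48 h.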

[12] = LTEA_HepaRG_LDH_cytotoxicity: Cytotoxicity Assessment in the Life Technologies and Expression Analysis (LTEA) Assay (AID 2283563; active = hit-call score of the fitted dose curve at least 0.9, where 1 is the maximum)
Procedure, shortened: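 Cells were thawed and plated for 48 h. Medium was then replaced with serum-free induction medium. Chemicals (8 half-log points, maximum 100 uM, 0.5% DMSO) were added in duplicate for 48 h, after which spent medium was assayed for LDH.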

[13] = ATG_XTT_Cytotoxicity: Cytotoxicity Assessment in the Attagene TRANS-FACTORIAL HepG2 Assay (AID 2283584; active = hit-call score of the fitted dose curve at least 0.9, where 1 is the maximum)
Procedure, shortened: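 Cells: human HepG2, transiently transfected with MRTU reporter constructs. Exposure 24 h. Readout: XTT, cell number. Baseline/neg ctrl DMSO; loss-of-signal scored.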

[14] = TOX21_p53_BLA_p2_viability: Viability Assessment in the Tox21 HCT-116 p53 Agonism Beta-lactamase Assay, Phase 2 (AID 2283591; active = hit-call score of the fitted dose curve at least 0.9, where 1 is the maximum;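 note: compound exposure lasted 16 h at 37 °C; actives lower the ATP signal meaning cytotoxicity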)
Procedure, shortened: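 HCT-116 p53-bla cells (4000/well) rested 5 h at 37C, then received compounds in DMSO (217-fold dilution) for 16 h at 37C, 5% CO2. After the CCF4 read, CellTiter-Glo was added; ATP luminescence was read after 30 min at room temperature.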

[15] = molecular target: Cellular tumor antigen p53 (Homo sapiens) (UniProt P04637); test: TOX21_p53_BLA_p2_ratio: Tox21 HCT-116 p53 Agonism Beta-lactamase Assay, Ratio, Phase 2 (AID 2283592; active = hit-call score of the fitted dose curve at least 0.9, where 1 is the maximum)
Chain of Cellular tumor antigen p53 (Homo sapiens) (P04637 whole entry, looked up): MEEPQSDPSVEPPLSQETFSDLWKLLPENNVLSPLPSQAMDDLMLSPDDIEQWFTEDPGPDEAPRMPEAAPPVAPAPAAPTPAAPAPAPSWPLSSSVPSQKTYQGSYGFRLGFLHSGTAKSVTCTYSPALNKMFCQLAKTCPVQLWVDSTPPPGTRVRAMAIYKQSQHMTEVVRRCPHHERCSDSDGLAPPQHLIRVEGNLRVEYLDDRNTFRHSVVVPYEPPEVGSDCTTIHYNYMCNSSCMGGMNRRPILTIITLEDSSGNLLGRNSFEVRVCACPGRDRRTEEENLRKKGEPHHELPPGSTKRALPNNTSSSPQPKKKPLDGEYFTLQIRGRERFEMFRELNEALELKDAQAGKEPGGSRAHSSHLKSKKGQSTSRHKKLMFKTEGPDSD
Procedure, shortened: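 Plated HCT116 p53-bla cells (4000/well) received compound after 5 h, then 16 h at 37C/5% CO2. CCF4-AM added, 2 h RT. Ratio of 460 to 530 nm emission taken as the p53 reporter signal.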

[16] = TOX21_p53_BLA_p3_viability: Viability Assessment in the Tox21 HCT-116 p53 Agonism Beta-lactamase Assay, Phase 3 (AID 2283593; active = hit-call score of the fitted dose curve at least 0.9, where 1 is the maximum;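 note: cells exposed to compound for 16 h before reading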)
Procedure, shortened: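 HCT-116 cells (4000/well) rested 5 h at 37C, then got DMSO compounds by pin tool (217-fold dilution) for 16 h at 37C, 5% CO2. After the bla read, CellTiter-Glo was added and luminescence read at 30 min, room temperature.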

[17] = molecular target: Cellular tumor antigen p53 (Homo sapiens) (UniProt P04637); test: TOX21_p53_BLA_p3_ratio: Tox21 HCT-116 p53 Agonism Beta-lactamase Assay, Ratio, Phase 3 (AID 2283596; active = hit-call score of the fitted dose curve at least 0.9, where 1 is the maximum)
Procedure, shortened: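 Cells were seeded at 4000/well, rested 5 h at 37C, then dosed with DMSO compound solutions (217-fold dilution) for 16 h. CCF4-AM substrate was loaded for 2 h at room temperature, and the 460/530 nm emission ratio was fitted for gain of signal versus DMSO.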

[18] = TOX21_p53_BLA_p4_viability: Viability Assessment in the Tox21 HCT-116 p53 Agonism Beta-lactamase Assay, Phase 4 (AID 2283597; active = hit-call score of the fitted dose curve at least 0.9, where 1 is the maximum;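 note: hits lower the luminescence signal meaning cytotoxicity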)
Procedure, shortened: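 Readout: ATP luminescence (CellTiter-Glo), measured 30 min after reagent addition at RT. The reagent followed a 2 h CCF4-AM incubation, and the cells had been exposed to compound for 16 h at 37C.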

[19] = read-out: Transforming Growth Factor (TGFB1), TGFB1 (gene 7040); test: LTEA_HepaRG_TGFB1: Life Technologies and Expression Analysis (LTEA) Assay for Transforming Growth Factor (TGFB1) Transporter using HepaRG (AID 2283533); conditions: mRNA level, 48 h; actives raise or lower the signal
Procedure, shortened: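 HepaRG, 48 h post-plating, switched to serum-free induction medium; chemicals 100 uM top, half-log, 8 pts, 0.5% DMSO, dup; 48 h exposure; RNA → Fluidigm TaqMan qRT-PCR; norm ACTB/GAPDH/POLR2A; bidirectional fit vs DMSO.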

Measured: outcome

Chain of Signal transducer and activator of transcription 3 (Homo sapiens) (P40763 whole entry, looked up): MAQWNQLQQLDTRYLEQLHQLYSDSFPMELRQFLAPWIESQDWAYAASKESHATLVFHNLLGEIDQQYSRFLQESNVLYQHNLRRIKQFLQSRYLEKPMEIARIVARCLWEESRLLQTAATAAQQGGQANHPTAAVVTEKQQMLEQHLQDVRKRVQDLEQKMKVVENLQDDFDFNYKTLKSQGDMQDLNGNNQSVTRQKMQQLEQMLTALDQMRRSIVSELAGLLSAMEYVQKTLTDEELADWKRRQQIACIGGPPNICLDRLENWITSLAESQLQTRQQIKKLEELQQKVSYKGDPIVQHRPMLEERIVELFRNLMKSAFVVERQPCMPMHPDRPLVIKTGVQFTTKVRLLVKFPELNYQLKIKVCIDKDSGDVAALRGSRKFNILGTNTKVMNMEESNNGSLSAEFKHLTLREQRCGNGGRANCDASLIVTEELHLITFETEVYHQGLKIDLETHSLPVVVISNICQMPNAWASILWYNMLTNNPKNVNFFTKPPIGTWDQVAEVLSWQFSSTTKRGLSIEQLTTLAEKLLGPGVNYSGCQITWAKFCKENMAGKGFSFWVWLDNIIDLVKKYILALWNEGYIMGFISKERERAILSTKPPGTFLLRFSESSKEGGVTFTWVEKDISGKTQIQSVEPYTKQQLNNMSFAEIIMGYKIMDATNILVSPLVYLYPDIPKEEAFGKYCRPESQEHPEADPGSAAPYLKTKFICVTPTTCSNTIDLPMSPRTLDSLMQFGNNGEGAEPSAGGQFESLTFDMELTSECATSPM

O=C1c2c(O)cccc2Cc2cccc(O)c21
not listed: [19]
inactive: all other assays above

CC(COCC(C)OC(=O)c1ccccc1)OC(=O)c1ccccc1 (stereo unspecified)
inactive: [1] | [2] | [3] | [4] | [5] | [19] | TIMP1, TIMP1 (gene 7076) | [7] | [9] | [10] | [12]

O=C1O[C@H]([C@H](O)CO)C(O)=C1O
not listed: [3] | [11]
inactive: all other assays above

CCCC(=O)O
not listed: [6] | [8] | [13] | [14] | [15] | [16] | [17] | [18]
inactive: all other assays above

S=c1[nH]c2ccccc2s1
not listed: [6] | [11]
inactive: all other assays above

CC(=O)OC1CC(C)OC(C)O1 (stereo unspecified)
not listed: [6] | [8] | [14] | [15] | [16] | [17] | [18]
inactive: all other assays above

O=[Si]=O
not listed: [6] | [11] | [14] | [15] | [17]
inactive: all other assays above

Source: PubChem BioAssay (EPA / NIEHS)
